High-throughput results deposited in PubChem by National Center for Advancing Translational Sciences (NCATS).
An excerpt weighted towards active compounds, which were near 1.7% of everything screened.
PTHR1 ag = qHTS for PTHR1 Agonists: Primary Screen; Parathyroid hormone/parathyroid hormone-related peptide receptor (Homo sapiens), Q03431; HEK293 GP2 PTHR1 cells, GloSensor cAMP luminescence, 1 h; Potency, µM (top dose mostly 115 µM), usual class: activators; actives 0.075% (n = 410,000); note: nearly all actives have a fitted effect of over 55% in size
Target sequence (Q03431 whole entry, looked up): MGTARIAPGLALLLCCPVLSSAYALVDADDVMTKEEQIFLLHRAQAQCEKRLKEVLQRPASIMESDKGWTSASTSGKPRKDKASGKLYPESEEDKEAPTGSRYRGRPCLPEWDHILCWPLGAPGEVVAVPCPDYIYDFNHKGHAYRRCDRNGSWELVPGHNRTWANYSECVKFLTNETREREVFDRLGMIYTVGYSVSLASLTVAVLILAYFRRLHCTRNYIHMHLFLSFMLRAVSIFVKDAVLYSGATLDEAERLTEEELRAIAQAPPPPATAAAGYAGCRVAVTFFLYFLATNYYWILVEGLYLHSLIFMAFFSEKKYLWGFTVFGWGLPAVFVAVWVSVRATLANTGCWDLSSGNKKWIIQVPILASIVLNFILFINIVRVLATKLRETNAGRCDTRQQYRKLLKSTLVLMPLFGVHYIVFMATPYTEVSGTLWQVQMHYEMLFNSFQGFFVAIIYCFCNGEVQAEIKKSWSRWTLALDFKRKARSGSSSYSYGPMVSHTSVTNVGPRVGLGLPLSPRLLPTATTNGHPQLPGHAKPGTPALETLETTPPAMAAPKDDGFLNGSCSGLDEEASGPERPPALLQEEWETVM
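HEK-293-derived GP2 cells expressing PTHR1 and a GloSensor cAMP reporter, 3,000/well, plated overnight, given luciferin plus IBMX (each 0.5 mM as added) for 1 h at 37 °C, then compound for 1 h at 37 °C. Luminescence was read after 15 min at room temperature.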
GLP1R cytotox = qHTS of GLP-1 Receptor Inverse Agonists: Cytotox Screen. HEK293 cAMP-luciferase reporter cells, luminescence, 24 h. Potency, µM (titrated, usually from 38.3 µM), most hits filed as inhibitors. actives 0.13% (n = 410,000). AID 624418, 2012;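 note: loss of luciferase light is scored as toxicity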
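MLSMR compounds, 24 hr on cells at 37 deg C/5% CO2; luminescence after luciferase reagent (12 min RT). Inhibition counted as the undesired cytotoxic outcome.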
GLP1R ag = qHTS of GLP-1 Receptor Agonists | Glucagon-like peptide 1 receptor (Homo sapiens), P43220 | actives 0.007% (n = 380,000) | HEK293 GLP-1R CRE-luciferase, luminescence, 4-6 h; cells express a hypersensitive GLP-1R form | Potency, µM (top dose mostly 45.6 µM), hits mostly activators
GLP-1R inv ag = qHTS of GLP-1 Receptor Inverse Agonists (Inhibition Mode); Glucagon-like peptide 1 receptor (Homo sapiens), P43220; HEK293 GLP-1R CRE-luciferase, luminescence, 24 h; GLP-1R form is constitutively active; actives 1.6% (n = 410,000); Potency, µM (series often up to 38.3 µM), most hits filed as inhibitors; note: nearly all actives have a fitted effect of over 55% in size
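HEK293 cells stably co-expressing a cAMP-responsive luciferase reporter and constitutively active GLP-1R were seeded, incubated 12 h, then exposed to compounds for 24 h at 37 C. Luminescence was read 12 min after detection reagent; inverse agonists lower signal.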
Hits are given with their value; . = inactive; ? = inconclusive; / = not tested or not shown. Calls come from the whole dose curve; as a rule, active = well fitted curve in the direction sought with a large enough effect; inconclusive = small, poorly fitted or top-dose-only effect, or another doubt; inactive = no such curve, though single readings can be large; an effect the other way counts as inactive or inconclusive.

SMILES | PTHR1 ag | GLP1R cytotox | GLP1R ag | GLP-1R inv ag
CCN1CCN(C(=O)c2cnn3c(C(F)F)cc(-c4ccc(C)cc4)nc23)CC1 | . | . | . | ?
CC1Cc2ccccc2N1C(=S)NC(=O)c1cccc(Br)c1 (configuration not stated) | . | ? | . | ?
COC(=O)c1cc(NC(=O)COC(=O)C2COc3ccccc3O2)cc(C(=O)OC)c1 (configuration not stated) | . | . | . | .
CCCc1ccccc1OCCNS(=O)(=O)c1cc2c(cc1C)OCC(=O)N2 | . | . | . | ?
CCCNC(=O)C1(C)CCCN(Cc2ccccc2Cl)C1 (configuration not stated) | . | . | . | .
Cc1cc(C)c[n+](C(C)C(=O)c2ccc(Cl)cc2)c1 (configuration not stated) | . | . | . | .
Cc1ccc(C2=NN(C(=O)CCl)C(c3cccs3)C2)o1 (configuration not stated) | . | ? | . | 3.16µM
CSc1ccc(-c2cc3c(c4c2ccn4C)C2CCC3O2)cc1 (configuration not stated) | . | . | . | .
CC1Cc2ccccc2N1S(=O)(=O)c1cnc(Cl)c(Cl)c1 (configuration not stated) | . | . | . | ?
COC(=O)c1cccc(C23CC4(C2)[C@H](CN(C)[C@@H]4c2ccccc2)C3c2ccccc2)c1 (some centres not stated) | . | . | . | 8.91µM
CCOC(=O)C1=CNS(=O)(=O)NC1c1cccc(O)c1 (configuration not stated) | . | . | . | .
Cc1ccc(NC(=O)CSc2ncc3ccccn23)cc1 | . | . | . | .
CC(Nc1nc(N2CCNCC2)nc2ccccc12)c1ccccc1 (configuration not stated) | . | ? | . | 11.2µM
COc1ccc(C(=O)NNC(=O)OC(C)(C)C)cc1 | . | . | . | .
O=C(NC1CC2CCC(C1)N2Cc1nnnn1Cc1ccco1)NC12CC3CC(CC(C3)C1)C2 (configuration not stated) | . | . | . | 10µM
S=C(NCCCN1CCOCC1)N1CCN(c2nc(-c3ccc(Cl)cc3)cs2)CC1 | . | ? | . | 3.5µM
Cc1ccc(CN(Cc2ccco2)C(=O)c2oc3cc(Br)ccc3c2C)cc1 | . | . | / | ?
COc1cc(OC)cc(C(=O)Nc2ccc3nc(N4CCCCC4)cc(C)c3c2)c1 | . | . | / | 11.2µM
COc1cc(NC(=O)COC(=O)C2CC(O)CN2S(=O)(=O)c2ccc(Cl)cc2)c(C)cc1[N+](=O)[O-] (configuration not stated) | . | . | ? | .
CCOc1ccc(NS(=O)(=O)c2cc(NC(=O)CCC(=O)c3cccs3)ccc2Cl)cc1 | . | . | . | 10µM
Cc1nc2ccccn2c1C(=O)NNS(=O)(=O)c1ccc(C(C)(C)C)cc1 | . | . | . | .
O=C(Cc1ccc([N+](=O)[O-])cc1)Nc1ccc2c(c1)CCC2 | . | . | . | .
C=C(C)Cn1c(SCC(=O)Nc2cccc(C)c2)nc2sc3c(c2c1=O)CCCC3 | . | . | / | .
CC(Nc1nc(-c2ccncc2)nc2ccccc12)c1ccccc1 (configuration not stated) | . | . | ? | 7.08µM
O=C(NNC1=C(C(=O)C(F)(F)F)CCC1)c1cccc(Cl)c1 | . | ? | . | 2.8µM
SMILES | PTHR1 ag | GLP1R cytotox | GLP1R ag | GLP-1R inv ag
CCn1c2ccccc2c2cc(/C=N/n3c(-c4cc(C)[nH]n4)n[nH]c3=S)ccc21 | . | . | . | 2.51µM
CN1C(CSCC(F)(F)F)Nc2cc(Cl)c(S(N)(=O)=O)cc2S1(=O)=O (configuration not stated) | / | / | . | /
C=CCn1c(NCc2ccccc2O)nc2ccccc21 | . | . | . | ?
COc1ccccc1Nc1c2c(nc3ccccc13)CCC2 | . | ? | . | ?
COc1ccccc1N(Cc1ccccc1)S(=O)(=O)c1cccc(C(=O)NC2CC(C)(C)NC(C)(C)C2)c1 | . | ? | . | 5.01µM
O=C(c1cc(Cl)nc2ccccc12)N1CCN(S(=O)(=O)c2cccc(C(F)(F)F)c2)CC1 | . | . | . | 11.2µM
Cc1nc(N2CCCCC2C)c2c(C)c(C(=O)Nc3cccc(C(F)(F)F)c3)sc2n1 (configuration not stated) | . | ? | . | 10µM
CC(C)/C=N/Nc1nc(-c2ccc(Br)cc2)cs1 | . | . | . | 5.62µM
Cc1cccc(CN2CCC(C(=O)Nc3cccc(-c4cscn4)c3)CC2)n1 | . | . | . | .
Cc1nc2nc(C)n(CCN3CCOCC3)c(=O)c2c(-c2cccc([N+](=O)[O-])c2)c1C(=O)CCCCCCCCCCN1CCC(c2ccccc2)(c2ccccc2)CC1 | . | ? | . | 2.82µM
COc1ccc(CN2CCC(N(CCc3ccccc3)Cc3ccccc3)CC2)c(OC)c1 | . | ? | . | 3.2µM
COc1ccc(NC(=O)c2cccc(N3C(=O)NC4CC3(C)Oc3ccccc34)c2)cc1 (configuration not stated) | . | . | . | 4µM
O=C(C[C@H]1C[C@H](C(=O)N2CCCCC2)[C@@]2(CCc3ccccc3)c3[nH]c4cc(-c5ccco5)ccc4c3CCN2C1=O)NCc1ccco1 | . | . | . | 8.91µM
O=C(NC1CCN(C(=O)N2c3ccccc3Sc3ccccc32)CC1)c1ccccc1Cl | . | . | . | 10µM
O=C(C[C@H]1C=C[C@@H](NC(=O)c2ccncc2)[C@@H](CO)O1)NCC1CC1 | . | . | / | .
COc1ccc(C(=O)NC2CCCN(Cc3ccc(Cl)cc3)C2)c(OC)c1 (configuration not stated) | . | . | . | 7.94µM
Cc1cc2oc(C(=O)N(Cc3ccccc3F)C3CCS(=O)(=O)C3)c(C)c2cc1Cl (configuration not stated) | . | . | / | ?
NNC(=O)CSc1cccc2cccnc12 | . | . | . | .
COc1cc(OC)cc(-c2nnc(SCC(=O)N(Cc3ccccc3)C(C)(C)C)o2)c1 | . | . | . | 8.9µM
CC(C)(C)c1csc(NC(=O)c2ccncc2)n1 | . | . | . | .
CCCCN1CC(c2nc3ccccc3n2CCCCOc2ccc(C)c(C)c2)CC1=O (configuration not stated) | . | . | / | ?
c1ccc(CN2CCC(CNc3ncnc4ccccc34)C2)cc1 (configuration not stated) | . | . | . | ?
O=C(O)c1ccc(NC(=S)Nc2ccccc2)cc1 | . | . | . | .
C=C(C)COc1ccc(-c2ncnc(C(F)(F)F)c2-c2ccccc2)c(O)c1 | . | . | . | 2.8µM
